In all, about 400,000 compounds went through this assay and about 2,100 (0.53%) were called active. About 14% were inconclusive and are not listed. How the calls were made is not given here. For the sample, actives were picked, then their nearest neighbours and some compounds at random.
target: Ataxin-2 (Homo sapiens) (UniProt Q99700); assay: qHTS for Inhibitors of ATXN expression.; assay type: functional
Sequence (Q99700 whole entry): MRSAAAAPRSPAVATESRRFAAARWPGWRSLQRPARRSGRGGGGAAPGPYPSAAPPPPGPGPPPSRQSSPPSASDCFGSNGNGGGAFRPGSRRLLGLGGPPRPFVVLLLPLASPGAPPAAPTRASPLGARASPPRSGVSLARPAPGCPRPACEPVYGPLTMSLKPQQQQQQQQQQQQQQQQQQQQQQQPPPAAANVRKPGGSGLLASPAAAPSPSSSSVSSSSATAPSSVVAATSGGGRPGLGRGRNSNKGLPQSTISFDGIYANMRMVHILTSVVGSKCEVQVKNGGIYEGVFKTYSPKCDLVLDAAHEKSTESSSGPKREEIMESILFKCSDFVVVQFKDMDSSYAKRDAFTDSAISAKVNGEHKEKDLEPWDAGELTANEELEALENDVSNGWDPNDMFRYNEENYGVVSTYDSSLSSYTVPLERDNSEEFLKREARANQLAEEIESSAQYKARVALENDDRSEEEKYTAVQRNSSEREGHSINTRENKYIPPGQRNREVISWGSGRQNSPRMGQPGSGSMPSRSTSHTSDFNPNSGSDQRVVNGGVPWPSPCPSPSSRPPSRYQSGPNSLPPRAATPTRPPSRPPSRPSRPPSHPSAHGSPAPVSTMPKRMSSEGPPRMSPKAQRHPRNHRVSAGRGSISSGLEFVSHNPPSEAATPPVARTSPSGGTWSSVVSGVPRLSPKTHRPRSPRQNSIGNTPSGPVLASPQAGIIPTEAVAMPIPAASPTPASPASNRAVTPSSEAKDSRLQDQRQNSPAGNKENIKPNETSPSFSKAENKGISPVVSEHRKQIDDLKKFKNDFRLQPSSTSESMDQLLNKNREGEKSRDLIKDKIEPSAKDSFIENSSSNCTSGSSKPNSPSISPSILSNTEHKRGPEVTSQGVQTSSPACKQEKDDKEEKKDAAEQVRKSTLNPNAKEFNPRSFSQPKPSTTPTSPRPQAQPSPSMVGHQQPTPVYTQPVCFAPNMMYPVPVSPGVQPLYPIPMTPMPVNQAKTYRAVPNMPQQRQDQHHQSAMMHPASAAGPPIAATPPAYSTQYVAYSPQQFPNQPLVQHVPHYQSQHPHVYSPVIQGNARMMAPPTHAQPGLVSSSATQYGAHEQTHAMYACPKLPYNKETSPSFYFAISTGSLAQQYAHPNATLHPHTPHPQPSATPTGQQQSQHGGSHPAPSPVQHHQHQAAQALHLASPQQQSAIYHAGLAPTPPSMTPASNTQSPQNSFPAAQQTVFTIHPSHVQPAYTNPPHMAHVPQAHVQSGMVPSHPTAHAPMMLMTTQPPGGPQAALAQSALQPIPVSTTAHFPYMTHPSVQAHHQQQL

SMILES | Potency
CC(=O)N1CCSc2ccc(S(=O)(=O)N3CCC(C)CC3)cc21 | inactive
COc1cccc(/C=N/NC(=O)c2cc3cc([N+](=O)[O-])ccc3s2)c1O | 14.1 µM (active)
COc1ccc2sc(-c3ccc(N(C)C)cc3)c(C#CC(C)(C)O)c2c1 | inactive
Cc1ccn2c(Nc3ccccc3C)c(-c3ccc(N4CCOCC4)cc3)nc2c1 | 35.5 µM (active)
CCN(CC)CCCNc1cc(C(F)(F)F)c(C#N)c2nc3ccccc3n12 | inactive
CCOC(=O)COc1cccc2c(=O)n(CC(=O)N3CCC(C)CC3)ccc12 | inactive
COc1ccc(CNC(=O)CCC(=O)c2ccccc2)cc1 | inactive
O=C(NCc1ccc2c(c1)OCO2)c1nc(S(=O)(=O)Cc2ccccc2F)ncc1Cl | 20 µM (active)
Cc1cccc(N2C(=O)/C(=C\Nc3cc(O)ccc3C)c3ccccc3C2=O)n1 | inactive
Nc1cccc2c1C(=O)N(C(=O)c1ccco1)C2=O | inactive
CCOc1ccc(C(=O)/C=C/c2cn(CC(O)CN3CCc4ccccc43)c3ccccc23)cc1 (stereo not given) | inactive
CC(C)(C)OC(=O)NCc1ccc(CNC(=O)c2[nH]cnc2C(=O)NC2CCN(C(=O)OC(C)(C)C)CC2)cc1 | 20 µM (active)
NCC12CC3CC(C1)CC(c1ccc(Br)cc1)(C3)C2 | 25.1 µM (active)
CN(C)c1ccc(-c2ccc3c(=O)c4ccccc4n(C)c3c2)cn1 | inactive
Cc1ccccc1-c1nc(C#N)c(N2CCCCC2)o1 | inactive
O=S(=O)(Nc1cc2nc3ccccc3nc2n1Cc1ccccc1)c1ccc(Cl)cc1 | inactive
COc1ccc(N(C(=O)c2cnccn2)C(C(=O)NCc2ccccc2)c2ccc(O)cc2)cc1 (stereo not given) | inactive
CCCCN1C(=O)c2ccc(C(=O)NC3(C)CCS(=O)(=O)C3)cc2C1=O (stereo not given) | inactive
Cc1cc(C)cc(CC2CC(=O)N(c3cc(C)ccc3C)C2=O)c1 (stereo not given) | inactive
CCn1c2ccccc2nc2cc3c(cc21)c(Cl)c(=O)c1ccccc13 | 7.94 µM (active)
CC(=O)Nc1ccc(NS(=O)(=O)c2cc(-c3cnc(C4CC4)o3)ccc2C)cc1 | inactive
CCCCN1C(=O)C2Cc3c([nH]c4ccccc34)CN2C1=S (stereo not given) | inactive
CC(=O)Nc1cccc(-c2ccnc3c2CC(C(=O)Nc2ccc(F)c(Cl)c2)O3)c1 (stereo not given) | 22.4 µM (active)
O=C1/C(=C\c2cccc(O)c2O)SC(=S)N1Cc1ccccc1 | 31.6 µM (active)
COc1ccc(OC)c(S(=O)(=O)N2CCN(c3ccccc3)CC2)c1 | inactive
Cc1cccc(Cl)c1OCCCn1ccnc1 | inactive
CC(C)(C)OC(=O)NNc1c2ccccc2nc2ccccc12 | inactive

SMILES | Potency
CC(=O)Nc1ccc(C2=NN(c3ccccc3)C(c3ccccc3)C2)cc1 (stereo not given) | inactive
CC(C)[C@H](NS(=O)(=O)c1ccccc1F)C(=O)NC1CCCCC1 | inactive
C1=C(c2ccccc2)Nc2ncnn2C1c1ccccc1 (stereo not given) | inactive
CCCn1c(=N)n(CC(=O)c2ccc([N+](=O)[O-])cc2)c2ccccc21 | inactive
COc1cccc(NC(=O)/C(C#N)=C/c2ccc(-c3ccc(C)cc3)o2)c1 | inactive
COc1ccc2cc(CNCCOCCOCCNCc3ccc4cc(OC)ccc4c3)ccc2c1 | 29.9 µM (active)
CN(C)CCCNC(=O)C[C@H]1C[C@H](C(=O)N2CCOCC2)[C@@]2(CCC3CCCC3)c3[nH]c4cc(-c5ccco5)ccc4c3CCN2C1=O | 35.5 µM (active)
COc1ccccc1NC(=O)C(C)Sc1nccn1C (stereo not given) | inactive
CC[n+]1c(/C=C/C=C/N(C(C)=O)c2ccccc2)sc2ccccc21 | 35.5 µM (active)
Cc1ccc2nc(N3CCN(C=O)CC3)nc(-c3ccccc3)c2c1 | inactive
O=C(CNCCC1=CCCCC1)Nc1ccc(N2CCCCCC2)cc1 | 25.1 µM (active)
COc1ccc(/C=C/C(=O)Nc2ccc(S(=O)(=O)N3CCOCC3)cc2)c(OC)c1 | inactive
CCc1c(C)c2cc(Cl)c(O)c(CN(CC)CC)c2oc1=O | inactive
O=C(Cc1cccc2ccccc12)Nc1cc(C(=O)O)cc(C(=O)O)c1 | inactive
O=C(Nc1ccccc1Cl)C1C(c2ccccc2)C1(Cl)Cl (stereo not given) | inactive
COc1ccc(-c2c(C#N)c(N)nc3sc(C(=O)c4ccccc4)c(N)c23)cc1 | inactive
O=C(Cn1nc(C(F)(F)F)c2c1CCCC2)Nc1ccc(Cl)cc1 | 39.8 µM (active)
O=C(N/N=C/c1sc(N2CCOCC2)nc1-c1ccccc1)c1ccc(O)cc1 | inactive
Nc1ccc2c(c1)nc(O)c1cc(N)ccc12 | inactive
Cc1ccccc1NC(=O)c1ccc2snnc2c1 | inactive
O=C1OCCN1C(=O)[C@H]1[C@H](c2ccccc2)C(c2cccc(Cl)c2)=NN1c1ccccc1 | inactive
CC(NC(=O)OC(C)(C)C)C(=O)NC(CCC(=O)OCc1ccccc1)C(N)=O (stereo not given) | inactive
CNc1ccc(Br)cc(C(=O)/C=C/c2cccc(OC)c2)c1=O | 28.2 µM (active)
Oc1ccc(CN2CCc3ccccc3C2)c2cccnc12 | 7.94 µM (active)
COC(=O)c1c(C)nc(C)c(C(=O)OC)c1-c1ccc(OC)cc1 | inactive
CN(C(=O)COC(=O)c1nc(Cl)c(Cl)c(Cl)c1Cl)C1CCS(=O)(=O)C1 (stereo not given) | 33.6 µM (active)
COc1ccc(-c2ccc(CN3C(C)C(=O)N(Cc4cn(CCC5OCCO5)nn4)CCS3(=O)=O)cc2)cc1 (stereo not given) | 35.5 µM (active)

SMILES | Potency
Cc1ccc(CNC(=O)c2cccc3c2C(=O)c2ccc(N4CCC(C)CC4)cc2S3(=O)=O)cc1 | inactive
O=S(=O)(Nc1nc2n(n1)C(c1ccc(F)cc1)C=C(c1ccccc1)N2)c1ccc(Cl)cc1 (stereo not given) | inactive
COc1cc2c(C#CCCO)c(-c3ccc(C#N)cc3)oc(=O)c2cc1OC | inactive
Fc1ccccc1N1CC(c2ccccc2)C(c2cccs2)=N1 (stereo not given) | inactive
CCc1c(O)nc2c(c(C)nn2-c2ccccc2)c1C | inactive
CCOc1ccc(C2CC(c3c(O)oc4ccccc4c3=O)=NN2c2ccccc2)cc1OC (stereo not given) | inactive
CCOC(=O)C1(CCOC)CCCCC1=O (stereo not given) | inactive
O=C(NCc1cccs1)c1cc(C2CC2)on1 | inactive
COc1ccccc1NC(=O)N(C)C[C@@H]1OCc2ccccc2-c2c(n(C)c3ccccc23)C(=O)N([C@H](C)CO)C[C@@H]1C | 35.5 µM (active)
CC[C@H](C)/C=C/C1=CC2=C(Cl)C(=O)[C@@]3(C)OC(=O)C(C(=O)[C@H](C)[C@@H](C)O)=C3C2=CO1 | 11.9 µM (active)
Fc1cccc(/C=N/Nc2cc(N3CCOCC3)ncn2)c1 | inactive
CN(C)CC(C(=O)c1ccccc1)c1ccccc1 (stereo not given) | 20 µM (active)
CC(C)(C)C(=O)Nc1ccc2nc(SCc3ccccc3)sc2c1 | 31.6 µM (active)
CCOC(=O)c1cc2c(=O)n3ccccc3nc2n(Cc2ccco2)/c1=N\C(=O)c1c(F)cccc1Cl | inactive
COc1ccc(C(=O)N/N=C/c2cc3ccccc3nc2O)cc1 | inactive
CCOC(=O)c1ccc(N2CCOCC2)c(NC(=O)c2ccc3c(c2)OCO3)c1 | inactive
CC(NNC(=S)N1CCCCCC1)c1ccc2ccccc2n1 (stereo not given) | 12.6 µM (active)
Cc1nc(N2CCN(c3ccccc3F)CC2)nc(O)c1C | inactive
CC(C)N1CCC(N2CCN(Cc3cccc4nonc34)CC2CCO)CC1 (stereo not given) | inactive
O=S(=O)(c1ccccc1)c1ccc(N2CCCCCC2)cc1 | inactive
COc1cc(C(=O)OCC(=O)Nc2ccc(S(=O)(=O)NC3=NCCCCC3)cc2)cc(OC)c1OC | inactive
Oc1c(Br)cc(/C=N/Nc2ccc(Cl)nn2)cc1Br | inactive
CN(C)CCN(Cc1cc2cc3c(cc2nc1O)OCO3)C(S)=NCC1CCCO1 (stereo not given) | inactive
O=C(c1ccccc1)c1ccc2cc(O)ccc2c1 | inactive
CCOC(=O)c1c(NC(C)=O)sc2c1CCC(/C=N/CCCN(CC)CC)=C2Sc1ccccc1 | 39.8 µM (active)
CCOc1ccccc1N(CC)C(=O)Cn1ncc2c(=O)oc3ccccc3c21 | inactive
Cc1c(C)n(Cc2ccccc2)c2ccc(C(=O)O)cc12 | inactive

SMILES | Potency
CCCc1c(C(=O)N/N=C/c2c[nH]c3ccccc23)nnn1-c1nonc1N | inactive
Cc1ccc(Cn2c(C(CO)Nc3nc(-c4ccc(F)cc4)cs3)nc3ccccc32)cc1 (stereo not given) | 25.1 µM (active)
CCCN1C2CCCC1CC(N=C(S)Nc1cccc(C)c1)C2 (stereo not given) | inactive
COc1ccc(/C=C/c2nc(C#N)c(N3CCCCC3)o2)cc1OC | inactive
CCCN1CCN(c2ncnc3sc(C(=O)Nc4ccc(C(C)C)cc4)c(C)c23)CC1 | 31.6 µM (active)
COc1ccc(OC)c(NC(=O)c2ccc(OC3CSC3)cc2)c1 | inactive
CCOC(=O)c1c(NC(=O)c2ccco2)n(C2CCCCC2)c2nc3ccccc3nc12 | inactive
CN(/N=C/c1ccc2c(c1)OCO2)c1nc(N2CCOCC2)nc(N2CCOCC2)n1 | inactive
O=C(OCc1nc(O)c2c(-c3ccccc3)csc2n1)c1cc(Cl)ccc1[N+](=O)[O-] | inactive
COc1ccc(C(=O)Nc2ccccc2N2CCOCC2)cc1S(=O)(=O)N1CCOCC1 | inactive
S=C(Nc1ccccc1Cl)N1CCCC(c2ccccc2)=N1 | inactive
CCN(Cc1cc(=O)n2cc(Cl)c(C)c(Cl)c2n1)Cc1nc(O)c2ccccc2n1 | inactive
COc1ccc(C(=O)c2sc3nc4c(c(C(F)(F)F)c3c2N)CN(C(C)=O)CC4)cc1OC | inactive
CC(C)(C)NC(=O)Cn1c(SCC(=O)NC2CC2)nc2ccccc21 | inactive
Nc1ccc2nn(-c3ccc(F)cc3)nc2c1 | inactive
CCN(CC)S(=O)(=O)c1ccc(N2CCCC2)c(NC(=O)Cc2cc(OC)c(OC)c(OC)c2)c1 | inactive
O=C(CSc1nnc(NC(=O)c2ccco2)s1)NCc1ccc2c(c1)OCO2 | inactive
O=C(N/N=C/c1cc(Cl)cc([N+](=O)[O-])c1O)c1ccccc1NS(=O)(=O)c1cccs1 | inactive
N#C/C(=C\c1c(Oc2ccccc2F)nc2ccccn2c1=O)C(=O)NC1CCS(=O)(=O)C1 (stereo not given) | inactive
NC(=O)NN=C1CCN2CCCc3cccc1c32 | inactive
COc1ccc(Nc2nc3c(C)cccc3cc2C#N)cc1 | inactive
COc1ccc(OC)c(C(=O)/C=C/c2cccnc2)c1 | 39.8 µM (active)
CC(C)C[C@H](N)c1nnc(S(=O)(=O)Cc2cccc(F)c2)o1 | 39.8 µM (active)
O=S(=O)(NN=C(NS(=O)(=O)c1ccccc1)c1ccccc1)c1ccccc1 | inactive
